Screening data: PubChem BioAssay, National Center for Advancing Translational Sciences (NCATS)
LDHA block – blocks human lactate dehydrogenase A; P00338; purified LDHA, NADH/diaphorase-resazurin fluorescence; active compounds read low; 480,000 compounds, 0.15% hits; activity change, % (values are at about 110 or 230 µM); in the data active = activity change below about -30%; inconclusive = mostly about -25% to -30%
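LDH5 2 nM; NADH 0.06 mM, pyruvate 0.2 mM; 200 mM Tris pH 7.4, EDTA, Tween-20; 5 min RT. Detection: diaphorase 0.133 mg/mL + resazurin 37 µM, fluorescence ex540/em590 at 0 and 20 min; normalized to enzyme-free and DMSO wells.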
D2 ag-1 – agonists of human D2 dopamine receptor (beta-arrestin); activation, % (concentration not given with the values); P14416; AID 624465; DiscoveRx PathHunter D2 beta-arrestin, luminescence, 90 min; 100% = 57 uM dopamine signal; 360,000 compounds, 0.084% hits; in the data active = activation above about 40%; inconclusive = between about 15% and that limit
Target sequence (P14416 whole entry, looked up): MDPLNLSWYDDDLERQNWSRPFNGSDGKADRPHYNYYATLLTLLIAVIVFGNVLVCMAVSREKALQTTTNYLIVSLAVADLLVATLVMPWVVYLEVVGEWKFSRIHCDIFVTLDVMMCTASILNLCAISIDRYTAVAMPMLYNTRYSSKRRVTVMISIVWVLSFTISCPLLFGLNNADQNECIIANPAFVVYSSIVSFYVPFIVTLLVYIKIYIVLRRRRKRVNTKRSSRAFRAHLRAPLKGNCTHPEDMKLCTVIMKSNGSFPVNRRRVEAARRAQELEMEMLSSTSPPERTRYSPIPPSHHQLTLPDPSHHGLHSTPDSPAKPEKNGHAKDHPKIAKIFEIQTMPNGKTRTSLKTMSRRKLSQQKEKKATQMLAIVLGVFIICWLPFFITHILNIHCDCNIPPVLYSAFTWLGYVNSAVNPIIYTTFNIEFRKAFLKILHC
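DiscoveRx PathHunter D2 beta-arrestin cells (2,100/well) attached overnight, then compound-stimulated 90 min at 37 C in HBSS/10 mM HEPES/0.1% Tween-20 buffer; beta-galactosidase complementation read by luminescence after 1 h at ambient temperature. Dopamine 57 uM final (EC100) as control.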
D2 PAM-1 – positively modulates the human D2 dopamine receptor allosterically; 340,000 compounds, 0.34% hits; P14416; potentiation, % at 10 µM; AID 485347; HEK293 T-REx D2, calcium flux, EC20 dopamine potentiation;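 active = potentiation over 3 SD above the plate norm, cut at about 30% in these data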
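Potentiation of an EC20 dopamine calcium response measured kinetically over 180 s, after a preceding 180 s compound-only read flagging agonists. Cells: inducible Hek293 Trex D2 line, 4000/well, cultured overnight at 30 C before dye loading.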
D2 ag-2 – agonists of human D2 dopamine receptor. P14416. HEK293 T-REx D2 cells, calcium flux agonist mode. activation, % at 2 µM. 340,000 compounds, 0.53% hits. AID 485358;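 active = activation over 3 SD above normal in the single-dose calcium agonist read, cut at about 30% in these data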
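Tetracycline-induced HEK293 T-REx cells with force-coupled D2 receptor, plated overnight at 30 C, loaded with no-wash calcium dye. After a 10 s baseline, compound was pin-added and calcium flux read kinetically for 180 s; calcium rises flagged agonists.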
D2 PAM-2 – positive allosteric modulators of human D2 dopamine receptor; P14416; DiscoveRx D2 beta-arrestin cells, luminescence, 90 min; 100% = 57 uM dopamine signal; potentiation, % (test concentration not listed); 360,000 compounds, 0.23% hits; AID 624464; in the data active = potentiation above about 50%; inconclusive = mostly about 30% to 49%
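D2 cells co-treated with compound plus 50 nM dopamine (EC20) for 90 min at 37 deg C to detect potentiation. Beta-arrestin recruitment was read as enzyme-fragment luminescence after 1 h at ambient temperature. Full response was set by 57 uM dopamine.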
D2 antag – antagonizes the human D2 dopamine receptor. inhibition, % at 10 µM. 340,000 compounds, 2% hits. P14416. AID 485344. HEK293 TREx D2 cells, calcium flux, dopamine EC80; in the data active = inhibition above about 30%; inactive = below that, where a call was filed
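HEK293 T-REx D2 cells, tet-induced, calcium dye no-wash. Cpd pintool add, 180 s kinetic, then EC80 DA, 180 s kinetic. Ca flux read.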
Hits are given with their value. Compounds with a hit are over-represented: about 2.1% of the library has one in this group of screens.

How did NNC(=O)c1ccc([N+](=O)[O-])cc1 do in these assays?
LDHA block: inactive

Results for Cc1cc(=S)nc[nH]1 ?
LDHA block: inactive

What do the screens show for `O=S(=O)(Cc1ccccc1)Nn1cnnc1`?
LDHA block: inactive; D2 ag-1: inactive; D2 PAM-1: inactive; D2 ag-2: inactive; D2 PAM-2: inactive; D2 antag: 31

What do the screens show for `COC(=O)CCNCCSc1nnc(-c2ccco2)n1Cc1ccccc1`?
LDHA block: inactive; D2 ag-1: inactive; D2 PAM-1: inactive; D2 ag-2: inactive; D2 PAM-2: inactive; D2 antag: 33

What do the screens show for `COc1ccc2nc(NS(=O)(=O)c3ccc(Cl)cc3)c(Nc3cc(C)ccc3OC)nc2c1`?
LDHA block: inactive

What do the screens show for `CC(=O)Nc1cccc(NC(=O)CSc2nnc(Cc3cccn3C)n2-c2ccc(F)cc2)c1`?
LDHA block: inactive; D2 ag-1: inactive; D2 PAM-1: inactive; D2 ag-2: inactive; D2 PAM-2: inactive; D2 antag: 49

How did CS(=O)(=O)c1ccc2nc(NC(=O)CN3CCN(Cc4ccccc4)CC3)sc2c1 do in these assays?
LDHA block: inactive; D2 ag-1: inactive; D2 PAM-1: inactive; D2 ag-2: inactive; D2 PAM-2: inactive; D2 antag: 45

What do the screens show for `Cc1ccc(OCC(=O)N2CCN(c3cc(=O)n4nc(-c5ccccc5)sc4n3)CC2)c(C)c1`?
LDHA block: inactive

What do the screens show for `O=C(CNC(=O)c1ccco1)OCc1c(F)cccc1Cl`?
LDHA block: inactive; D2 ag-1: inactive; D2 PAM-1: 41; D2 ag-2: inactive; D2 PAM-2: inactive; D2 antag: inactive

Results for CS(=O)(=O)N1CCN(c2ccccc2NC(=O)c2cccnc2Cl)CC1 ?
LDHA block: inactive; D2 ag-1: inactive; D2 PAM-1: inactive; D2 ag-2: inactive; D2 PAM-2: inactive; D2 antag: 33

How did Cc1cccc(C)c1NC(=O)C(=O)NCCCN1CCOCC1 do in these assays?
LDHA block: inactive; D2 ag-1: inactive; D2 PAM-2: inactive

Results for Cc1cccc(NC(=O)COc2ncnc3ccc(Br)cc23)c1C ?
LDHA block: -31

What do the screens show for `CCOc1ccccc1/C=C/C(=O)c1cccc(O)c1`?
LDHA block: inactive

What do the screens show for `CCCCCC/C(C)=C1/SC(=S)NC1=O`?
LDHA block: inactive; D2 ag-1: inactive; D2 PAM-1: inactive; D2 ag-2: inactive; D2 PAM-2: inactive; D2 antag: inactive

What do the screens show for `CC1(c2ccc3noc(-c4ccccc4)c3c2)OCCO1`?
LDHA block: inactive; D2 ag-1: inactive; D2 PAM-1: inactive; D2 ag-2: inactive; D2 PAM-2: 58; D2 antag: inactive

What do the screens show for `CC(C)C(NC(=O)C12CC3CC(CC(C3)C1)C2)C(=O)NC1=NCCS1` (stereo not given)?
D2 PAM-1: inactive; D2 ag-2: inactive; D2 antag: inactive

Results for CS(=O)(=O)c1ccc2nc(NC(=O)c3cccc([N+](=O)[O-])c3)sc2c1 ?
LDHA block: inactive; D2 ag-1: inactive; D2 PAM-1: inactive; D2 ag-2: inactive; D2 PAM-2: inactive; D2 antag: inactive

How did O=C(NC1CCCC1)c1ccc2nc[nH]c2c1 do in these assays?
LDHA block: inactive; D2 ag-1: inactive; D2 PAM-1: 38; D2 ag-2: inactive; D2 PAM-2: inactive; D2 antag: inactive

What do the screens show for `Oc1ccc(/C=C/c2nc(-c3ccc(F)cc3)cs2)cc1`?
LDHA block: inactive

What do the screens show for `COc1ccc(NC(=O)c2ccc(OCC3CCCO3)cc2)cc1Cl` (stereo not given)?
LDHA block: inactive; D2 ag-1: inactive; D2 PAM-1: inactive; D2 ag-2: inactive; D2 PAM-2: inactive; D2 antag: 47
